Screening results: PubChem, National Center for Advancing Translational Sciences (NCATS)
The list is not random: actives were taken first. Their share in the collection is about 11%.
ALDH1A1 block = inhibitors of human aldehyde dehydrogenase 1A1. P00352. Purified ALDH1A1, NADH fluorescence, propionaldehyde substrate. Potency, µM (titrated, usually from 75.3 µM), for inactives: at the top dose activity, negative = inhibition, most hits filed as inhibitors. hit rate 7.3% among 220,000. AID 1030; active = well fitted inhibition curve with a large enough effect, not every such curve was filed as active; inconclusive = small, poorly fitted or top-dose-only effect, or another doubt; inactive = no such curve, though single readings can be large or run the other way;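 also: potency is read from the fitted curve at half-maximal effect; plate controls were no enzyme wells and a reference inhibitor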
NPSR antag = neuropeptide S receptor (human) antagonism, cAMP | Q6W5P4 | CHO-NPSR cells, cAMP TR-FRET, antagonist mode | Potency, µM (highest dose often 38.3 µM), inactives show at the top dose activity change, negative = inhibition, usual class: inhibitors | hit rate 1% among 220,000; also: potency is read from the fitted curve at half-maximal effect; nearly all actives have a fitted effect of over 50% in size
Target sequence (Q6W5P4 whole entry, looked up): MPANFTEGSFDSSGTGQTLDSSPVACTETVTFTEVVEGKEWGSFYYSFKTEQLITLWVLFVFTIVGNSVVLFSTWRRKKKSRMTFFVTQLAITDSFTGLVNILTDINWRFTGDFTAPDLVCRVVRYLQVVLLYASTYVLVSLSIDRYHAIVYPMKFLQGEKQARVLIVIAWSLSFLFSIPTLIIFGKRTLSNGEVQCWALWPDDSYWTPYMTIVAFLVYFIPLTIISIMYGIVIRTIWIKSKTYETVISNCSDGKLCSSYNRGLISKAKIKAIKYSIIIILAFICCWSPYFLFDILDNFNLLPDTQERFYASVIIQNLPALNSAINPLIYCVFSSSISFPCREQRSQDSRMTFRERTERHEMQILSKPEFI
IMPase cell inh = cell-permeable inhibitors of inositol monophosphatase (IMPase). CHO-M1 cells, IP1 accumulation, HTRF TR-FRET ratio. inhibition (IP1 accumulation), % at 46.1 µM. 120,000 tested, under 10 active. AID 901; active = well fitted curve in the direction sought with a large enough effect in the signal ratio, not every such curve was filed as active; inconclusive = small, poorly fitted or top-dose-only effect, or a change in a side signal; inactive = no such curve, though single readings can be large or run the other way; the % refers to the signal ratio;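 also: cells stimulated with carbachol in lithium chloride buffer; plate controls were DMSO basal wells for no effect and reference inhibitor wells for full effect; higher means more IMPase inhibition seen as more IP1 and lower FRET ratio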
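Measured: the HTRF emission ratio (665/620 nm) plus the 620 nm donor channel, each fitted to the Hill equation to give AC50. Cells were CHO-M1 given compounds up to 46 uM and a 30 min carbachol stimulation at 37C.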
HPGD block = inhibitors of human 15-hydroxyprostaglandin dehydrogenase (HPGD); purified HPGD, NADH fluorescence kinetic, PGE2 substrate; Potency, µM, without a hit: at the highest dose activity change, negative = inhibition, actives largely listed as inhibitors; hit rate 4.3% among 150,000; AID 894; active = well fitted inhibition curve with a large enough effect, not every such curve was filed as active; inconclusive = small, poorly fitted or top-dose-only effect, or another doubt; inactive = no such curve, though single readings can be large or run the other way; also: potency is read from the fitted curve at half-maximal effect
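NADH formation kinetics: reaction with 30 uM PGE2 and 1 mM NAD+ (final), 20 nM enzyme, Tris-HCl pH 8 with Tween 20, after 15 min compound preincubation at room temperature. Fluorescence change, last versus first of five reads.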
IMPase Li cell = cell-permeable IMPase inhibitors with lithium potentiation | CHO-M1 cells, IP1 TR-FRET (IP-One), carbachol + lithium | Potency, µM (highest dose often 59.4 µM), for the others: at the highest dose activity, negative = IMPase inhibition, usual class: inhibitors | hit rate 0.35% among 210,000 | AID 1457;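 also: IP1 builds up when IMPase is blocked and the TR-FRET signal falls; potency is read from the fitted curve at half-maximal effect; plate controls were basal vehicle for no effect and high inhibitor control for full effect; nearly all actives have a fitted effect of over 50% in size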
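Test compounds were applied to CHO-M1 cells previously cultured for 16–30 h at 2000 per well. A small lithium amount accompanied them; after 30 min at 37C, IP1 was quantified by TR-FRET.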
PNC assembly inh = blocks assembly of the perinucleolar compartment. activity change (PNC), negative = inhibition, % at 10 µM. PC3M PTB-GFP, PNC prevalence imaging, 16 h; hits give low values. hit rate 3.1% among 140,000;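 active = readout at or below -70, meaning at least 70% loss of cells showing the perinucleolar compartment, a nuclear body marking cancer cells; inconclusive = readout between -30 and a set limit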;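 also: plate controls were DMSO wells for no effect and camptothecin positive control wells for full effect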
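Compounds are pinned in duplicate onto adhered PC3M cells stably expressing GFP-tagged PTB and incubated 16 h at 37 C. Cells are then fixed, nuclei stained with Hoechst, and PNC-positive cells counted.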
* marks the source's active call; other numbers are inactive results; ? = inconclusive; nt = not tested or not shown; [ ] = another dose, or the depositor's remark. Unless noted, calls follow the shape of the dose curve; as a rule, active = well fitted curve in the direction sought with a large enough effect; inconclusive = small, poorly fitted or top-dose-only effect, or another doubt; inactive = no such curve, though single readings can be large; an effect the other way counts as inactive or inconclusive. Unless noted, % is scaled to controls: 0 for no effect and ±100 for the full control effect.

SMILES	ALDH1A1 block	NPSR antag	IMPase cell inh	HPGD block	IMPase Li cell	PNC assembly inh
CCCCN(CC)C(=O)CSc1cc(=O)n(C)c2ccccc12	?	-18%[46.1 µM]	-3	7.1µM*	-9%[38.3 µM]	28
O=C(O)CC1(CC(=O)Nc2ccc3ccccc3c2)CCCCC1	?	-5%[46.1 µM]	5	4µM*	?	-1
COC(=O)Cc1cc(=O)n(-c2ccccc2)[nH]1	0%	-12%[46.1 µM]	12	4%	33%[38.3 µM]	?
Cc1cc(C)c(C#N)c(SCC(=O)CC(=O)OC(C)C)n1	17%	-9%[46.1 µM]	2	-6%	16%[38.3 µM]	?
COc1ccc(OC)c(NC(=O)CSc2nc3ccccc3c(=O)n2CCNC(C)=O)c1	?	-13%[46.1 µM]	-3	-21%	6%	284
Cc1cc(NC(=O)CSc2cn(CCNC(=O)c3ccccc3)c3ccccc23)no1	?	-12%[46.1 µM]	10	3%	-7%[38.3 µM]	-30
O=C(CC1(O)C(=O)N(Cc2ccc3c(c2)OCO3)c2ccccc21)c1ccccc1 (centres undefined)	8.9µM*	-18%[46.1 µM]	1	-8%	1%[38.3 µM]	-6
CCSc1nc(N)c(C#N)c(-c2ccccc2Cl)c1C#N	?	-18%[46.1 µM]	-8	?	15%[38.3 µM]	31
Cc1c(C(=O)N2CCCCC2)sc(NC(=O)c2ccco2)c1C#N	-10%	0%[46.1 µM]	8	16µM*	5%	52
O=C1NCCCC2c3c(cc(Br)c(O)c3Br)OC12N1CCOCC1 (centres undefined)	3.2µM*	10%[46.1 µM]	21	32µM*	37%[38.3 µM]	-2
CCN1CCCc2cc(CN(CCN3CCOCC3)C(=S)Nc3cccc(OC)c3)ccc21	16µM*	-38%	nt	nt	14%	nt
COc1cc(C=Nc2cccc(C)c2)c(O)c([N+](=O)[O-])c1	-11%	-10%	nt	-7%	5%	?
NNC(=O)c1ccccc1-n1cccc1	?	8%	nt	nt	2%	nt
Cc1cc(=O)[nH]c(SCc2cccc(Br)c2)n1	-8%	-7%[46.1 µM]	3	14µM*	14%[38.3 µM]	12
COc1cccc2sc(Nc3nc(-c4ccncc4)cs3)nc12	1%	-18%	nt	nt	3%	nt
COc1ccc(NC(=O)CCCN2C(=O)C3C4C=CC(C4)C3C2=O)c(OC)c1 (centres undefined)	13µM*	-4%[46.1 µM]	0	-5%	9%	?
O=C(OCc1nnc(-c2ccccc2)o1)c1ccco1	?	?	11	8.9µM*	-22%[38.3 µM]	-6
COc1ccc(N2C(=O)C(Cl)=C(Nc3ccccc3O)C2=O)cc1	16µM*	-17%[46.1 µM]	15	14µM*	-11%[38.3 µM]	?
Cc1noc(C)c1CSc1nc2ccccc2c(=O)n1-c1ccc(F)cc1F	8.9µM*	?	39	-11%	23%[38.3 µM]	?
COC(=O)CCc1nc2ccccc2nc1OC	-3%	-17%	nt	nt	3%	nt
O=S(=O)([N-]c1nc2ccccc2nc1-[n+]1ccc(CCCc2ccccc2)cc1)c1cccs1	nt	38%	nt	nt	nt	nt
O=S(=O)(c1ccccc1)n1ccc(-c2cnc(-c3ccccc3)s2)n1	?	?	4	28%	6%[38.3 µM]	?
O=C(CSc1n[nH]c(-c2ccccc2O)n1)N1CCCc2ccccc21	2%	-9%[46.1 µM]	6	10µM*	-2%[38.3 µM]	-25
CCC(=O)Nc1ccc(SC#N)cc1C	2.5µM*	21%[46.1 µM]	0	-16%	-1%[38.3 µM]	-8
O=C(NC(=S)N1CCN(Cc2ccccc2)CC1)c1cccnc1	-2%	-1%	nt	nt	1%	nt
Cc1cc(C)c2cc(C#N)c(SCC(=O)NCc3ccco3)nc2c1	?	0%[46.1 µM]	-23	-19%	7%[38.3 µM]	?
COC(=O)CSc1ccc(S(=O)(=O)N2CCC(C)CC2)cc1[N+](=O)[O-]	6%	-4%	nt	-7%	-3%	-109*
Oc1ccc(O)c(Cc2nc3ccccc3s2)c1	20µM*	-5%	nt	nt	15%	nt
COc1ccc(OC)c2[nH]c(=O)c(CCNC(C)=O)cc12	10%	1%[46.1 µM]	-7	-4%	5%[38.3 µM]	?
